# Measurements as given in PubChem BioAssay (NCATS).
# Inconclusive results are not listed. Entries that show only a call come without a potency. Activity calls are given as the source filed them. Calls follow the shape of the dose curve; as a rule, active = well fitted inhibition curve with a large enough effect; inconclusive = small, poorly fitted or top-dose-only effect; inactive = flat fitted curve, though single readings scatter.
# Target: Calcium and integrin-binding protein 1 (Homo sapiens) (UniProt Q99828)
# Assay: Primary qHTS for Identification of Calcium Integrin Binding Protein 1 (CIB1) Competitor (AID 1508620);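 also: GST tagged CIB1 binding a fluorescein labelled alphaIIb integrin peptide tracer; top concentration of the series differs between compounds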
# Conditions: CIB1-GST / FITC-alphaIIb peptide fluorescence polarization; series mostly up to 114 µM
# Summary of the method: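 Fluorescence polarization competition: CIB1-GST (1 uM final) preincubated with compound 15 min at room temperature, then FITC-labeled alphaIIb peptide (100 nM final) added for another 15 min. Polarization read at Ex 480/Em 540.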
# Chain of Calcium and integrin-binding protein 1 (Homo sapiens) (Q99828 whole entry, looked up): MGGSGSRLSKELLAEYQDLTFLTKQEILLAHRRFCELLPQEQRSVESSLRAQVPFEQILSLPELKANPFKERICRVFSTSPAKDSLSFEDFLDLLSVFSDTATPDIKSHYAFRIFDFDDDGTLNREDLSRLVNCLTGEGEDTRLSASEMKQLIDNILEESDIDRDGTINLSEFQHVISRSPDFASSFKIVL
row,Compound,Potency
1,COc1ccc(C2Nc3ccccc3C(=O)N2Cc2ccccc2)cc1COc1cccc(C(F)(F)F)c1 (centres undefined),inactive
2,O=C(O)c1ccccc1OC1=NS(=O)(=O)c2ccccc21,inactive
3,O=C1CCCC2=C1C(c1[nH]ncc1Cl)NC(=NCc1cccnc1)N2 (centres undefined),inactive
4,COc1cccc(-c2nnc3n2N=C(c2ccc(OC)cc2OC)CS3)c1,inactive
5,COc1ccc(C2Nc3ccccc3C(=O)N2Cc2ccccn2)cc1COc1c(C)cccc1C (centres undefined),inactive
6,CN(C)c1cccc(-c2ncnc(N3CCC(C(N)=O)CC3)n2)c1,inactive
7,O=C1CN(S(=O)(=O)c2ccc3c(c2)OCCO3)CCN1S(=O)(=O)c1c(F)cccc1F,inactive
8,COc1cc(O)c(C(CC(=O)N2CCC(Cc3ccccc3)CC2)c2ccc(C)cc2)c(OC)c1 (centres undefined),inactive
9,CCC(Nc1ncnc2ccc(-c3c(C)noc3C)cc12)c1ccccc1 (centres undefined),inactive
10,COc1cccc(NC(=S)N2CCN(c3ccc(Cl)cc3Cl)CC2)n1,inactive
11,O=[S+]([O-])(Nc1ccccc1)c1ccc(NCc2cccc(C(F)(F)F)c2Cl)cc1,inactive
12,Cc1ccc(NS(=O)(=O)c2cc3c(cc2N(C)CCN(C)C)NC(=O)CC3)cc1C,inactive
13,O=C(Nc1cc(Cc2ccccc2)ccn1)c1ccc(-c2cccc([N+](=O)[O-])c2)o1,inactive
14,Cc1ccc(OCCn2c3c(c4ccccc42)CCN(C(=O)C2CCCCC2)C3)cc1,inactive
15,CC(=O)Nc1sc2c(c1-c1ccc3c(c1)OCCO3)CCNC2,inactive
16,CN(CC1CCCO1)c1ncnc2ccc(-c3ccc4c(c3)OCO4)cc12 (centres undefined),inactive
17,COc1ccc(C2c3c(ncn(CCc4ccccc4)c3=N)Oc3ccc4ccccc4c32)cc1OC (centres undefined),inactive
18,COC(=O)c1cncc(NC(=O)c2cccs2)c1,inactive
19,Cc1ccc(-c2ccc(=O)n(CC(=O)N(C)[C@@H](C)c3ccccc3)n2)cc1,inactive
20,CCCN1CCN(c2cccc(Nc3nn4c(=O)c5ccccc5nc4s3)c2)CC1,inactive

row,Compound,Potency
1,O=C(Nc1ccc(Cl)c(Cl)c1)Nc1ncc(-c2ccncc2)s1,inactive
2,CCOc1ccc(CCNC(=O)c2cc3sccc3n2Cc2cccc(C)c2)cc1OCC,inactive
3,COc1cc(O)c(C(CC(=O)N2CCCC(C#N)C2)c2ccc3c(c2)OCO3)c(OC)c1 (centres undefined),inactive
4,CC(C)c1cccc(-n2cnc3cc(C(=O)N4CCCCC4)ccc32)c1,inactive
5,CN(C)C(=O)c1ccc(-c2cc[nH]c(=O)c2N)cc1,inactive
6,O=C1CCCC2=C1C(c1cccc(F)c1)N=C(Nc1nc3ccccc3o1)N2 (centres undefined),inactive
7,O=[S+]([O-])(c1ccc2c(c1)OCCO2)N1CCN([S+](=O)([O-])c2c(F)cc(O)cc2F)CC1,inactive
8,Cc1cc(C)nc(NC(=S)N2CCN(c3ccc4ccccc4c3)CC2)c1,inactive
9,Cc1nnc(-c2cnn(C)c2N)n1CCCn1ccnc1,inactive
10,O=C1c2ccccc2C(=O)N1Cc1ccccn1,inactive
11,Cc1nc(-c2ccccc2C(C)C)nc(NCc2ccc(-c3cccnc3)cc2)c1C,inactive
12,O=S(=O)(c1ccc2c(c1)OCCO2)N1CCN(S(=O)(=O)c2cc(F)ccc2F)CC1,inactive
13,Oc1cc(NCCc2cccnc2)cc2cccnc12,inactive
14,CNc1oc(-c2ccc3c(c2)OCCO3)nc1C#N,inactive
15,COc1ccc(C(=O)N(Cc2cccs2)Cc2cccs2)c(O)c1,inactive
16,O=C1OC(c2ccccc2)(c2ccccc2)N2CCN(C(=O)NCc3ccc(F)cc3)CC12 (centres undefined),inactive
17,O=C(Nc1cccc(-c2nn3c(=O)cc(N4CCNCC4)nc3s2)c1)C1CCNCC1,inactive
18,O=C1NC(=O)/C(=C/c2cccn2-c2ccc(P(O)O)cc2)N1,inactive
19,Cc1ccc(OCCn2c(CCNC(=O)c3ccccc3Br)nc3ccccc32)cc1,inactive
